From PubChem
TRPV1 potentiator: potentiators of human vanilloid receptor 1 (TRPV1); Q8NER1; TRPV1-expressing cells, Fluo-8 calcium influx, capsaicin EC20 potentiation; potentiation, % at 8.33 µM; 0.02% of 320,000 active; AID 540277; in the data active = potentiation above about 80%; inconclusive = between about 30% and that limit; note: 0% is about no effect
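Cells expressing TRPV1 were dye-loaded with Fluo-8 and read kinetically: 10 s baseline, 3 min after compound (agonist portion), then 2 min after EC20 capsaicin (allosteric enhancer portion). Calcium-bound dye fluorescence at 480/520 nm.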
IMPase Li cell: membrane-permeable IMPase blocker, potentiated with lithium; AID 1457; CHO-M1 cells, IP1 TR-FRET (IP-One), carbachol + lithium; 0.35% of 210,000 active; Potency, µM (top dose mostly 59.4 µM), for the others: at the highest dose activity, negative = IMPase inhibition, hits mostly inhibitors;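 note: IP1 builds up when IMPase is blocked and the TR-FRET signal falls; potency is the fitted concentration of half-maximal effect; plate controls were basal vehicle for no effect and high inhibitor control for full effect; nearly all actives have a fitted effect of over 50% in size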
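Concentration–response in CHO-M1 cells, lithium-potentiated; 30 min at 37C. IP1 detected by competitive TR-FRET after 10 min lysis at RT. Hill-fitted AC50.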
A-T KAP1 phos: potential ataxia-telangiectasia treatments restoring KAP-1 phosphorylation | F2112 A-T fibroblasts, KAP-1 phosphorylation AlphaLISA; neocarzinostatin DNA damage 30 min before lysis | Potency, µM (top dose mostly 57.5 µM), inactives show top-dose activation, hits mostly activators | 0.19% of 320,000 active | AID 485349; note: potency is the fitted concentration of half-maximal effect; % of control where 0% means no effect; nearly all actives have a fitted effect of over 45% in size
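hTERT-immortalized A-T patient fibroblasts (F2112), 500 cells/well in OPTI-MEM, 1% FBS, got compounds for 60 min, then NCS for 30 min at 37C. Lysates were then assayed for phospho-KAP-1 by AlphaLISA (anti-pKAP1 donor, anti-KAP1 acceptor beads), 6 hr at 25C.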
TRPV1 agonist: agonists of human vanilloid receptor 1 (TRPV1); 0.19% of 320,000 active; TRPV1-expressing cells, Fluo-8 calcium influx, agonist mode; Q8NER1; activation, % at 8.33 µM; in the data active = activation above about 80%; inconclusive = between about 30% and that limit; note: 0% is about no effect
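Cells expressing TRPV1 were dye-loaded with Fluo-8 and read kinetically: 10 s baseline, 3 min after compound (agonist portion), then 2 min after EC20 capsaicin (allosteric enhancer portion). Calcium-bound dye fluorescence at 480/520 nm.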
* marks the source's active call; other numbers are inactive results; [ ] = dose if it differs, or a comment. Hits are enriched below; roughly 0.55% of the tested compounds scored in any of these assays. Unless noted, calls come from the whole dose curve; as a rule, active = well fitted curve in the direction sought with a large enough effect; inconclusive = small, poorly fitted or top-dose-only effect, or another doubt; inactive = no such curve, though single readings can be large; an effect the other way counts as inactive or inconclusive.

For COc1ccc(NC(=O)c2cc(-c3ccccc3Cl)no2)cc1 the results were TRPV1 potentiator -11, IMPase Li cell 9%[38.3 µM], A-T KAP1 phos 6% and TRPV1 agonist inconclusive.
Screening CCc1ccc(C(=O)COC(=O)c2ccc(-c3nnc(-c4ccccc4)o3)cc2)cc1 returned TRPV1 potentiator -2, IMPase Li cell 3.5µM*, A-T KAP1 phos 5% and TRPV1 agonist -1.
`c1ccc(-c2nc3ccccc3[nH]2)cc1` gave TRPV1 potentiator 2, A-T KAP1 phos -4% and TRPV1 agonist 13.
Screening Cn1cc(-c2nc3cnc(Oc4ccccc4)nc3n(C)c2=O)c2ccccc21 returned IMPase Li cell 7.1µM*.
Screening Nc1nc(C(=O)O)c(N=Nc2ccccc2)c(=O)[nH]1 returned IMPase Li cell -5%.
Screening CC(=O)c1ccc(N2CCN(C(=O)Nc3ccc(Cl)cc3)CC2)cc1 returned TRPV1 potentiator -18, IMPase Li cell 8%, A-T KAP1 phos -2% and TRPV1 agonist 84*.
Screening Cn1c(=O)c(-c2ccc(Cl)cc2)nc2cnc(Oc3cccc(Cl)c3)nc21 returned IMPase Li cell 13µM*.
CC(C)(C)c1ccc(/C=N/NC(=O)c2ccccn2)cc1 was read as TRPV1 potentiator 3, IMPase Li cell 2%, A-T KAP1 phos -1% and TRPV1 agonist 83*.
Screening O=C(NCCc1ccc(O)c(O)c1)C1COc2ccccc2O1 (centres undefined) returned TRPV1 potentiator -32, A-T KAP1 phos -16% and TRPV1 agonist 89*.
Screening Cn1c(-c2c(N)n(CCCc3ccccc3)c3nc4ccccc4nc23)nc2ccccc21 returned TRPV1 potentiator 12, IMPase Li cell 10µM*, A-T KAP1 phos 27% and TRPV1 agonist -5.
Screening C[C@H](NCCN(C)C)[C@@H]1CCC2C3CCc4cc(O)ccc4[C@H]3CCC21C (some centres undefined) returned IMPase Li cell 8%.
Screening S=c1[nH]nc(C2CCCCC2)n1/N=C/c1ccc(Cl)cc1 returned TRPV1 potentiator -11, A-T KAP1 phos -1% and TRPV1 agonist 7.
`N[C@H](C(=O)O)C1C(C(=O)O)C1C(=O)O` (some centres undefined) gave IMPase Li cell -8%.
`O=C1C2C3CCCC3=C3CCCC3C2C(=O)N1c1ccccc1Cl` (centres undefined) gave TRPV1 potentiator 10 and TRPV1 agonist 2.
CCOC(=O)C1=C(C)N(c2ccc(OC)cc2)C(=O)/C1=C\c1ccc(O)c(OCC)c1 was read as TRPV1 potentiator 21, A-T KAP1 phos 13µM* and TRPV1 agonist 0.
`Cc1cc(C)c2c(SCc3ccc(Cl)cc3Cl)nc(N)nc2n1` gave IMPase Li cell 8%.
Screening COc1ccccc1OC(=O)Nc1ccc(Cl)cc1 returned TRPV1 potentiator 14, A-T KAP1 phos 0.71µM* and TRPV1 agonist 17.
For Cc1cccc2c(N=O)c(O)[nH]c12 the results were TRPV1 potentiator -9, A-T KAP1 phos 3.2µM* and TRPV1 agonist -2.
For COc1ccc(-c2cc(C(=O)Nc3ccc(C)c(C)c3)no2)cc1 the results were TRPV1 potentiator 6, A-T KAP1 phos 13µM* and TRPV1 agonist -2.
Screening Cc1ccc(N=C2NC(=O)c3cc([N+](=O)[O-])ccc32)cc1 returned TRPV1 potentiator 2, IMPase Li cell 13µM*, A-T KAP1 phos -5% and TRPV1 agonist 4.
`COC(=O)CCC(=O)c1oc2ccccc2c1NC(=O)CCCN1C(=O)c2ccccc2C1=O` gave TRPV1 potentiator -2, IMPase Li cell -9%[38.3 µM], A-T KAP1 phos -2% and TRPV1 agonist -2.
For CSc1ccc(/C=N/NC(=O)c2ccc(C)c(C)c2)cc1 the results were TRPV1 potentiator -2, IMPase Li cell -1% and TRPV1 agonist 82*.
`Cc1c(Cl)c(C(=O)Nc2nc3ccccc3n2CCN2CCCCC2)nn1C` gave TRPV1 potentiator 12, IMPase Li cell -3%[38.3 µM], A-T KAP1 phos -1% and TRPV1 agonist -1.
